# Results from ChEMBL document CHEMBL4513135, “CO-ADD screening of IQOG CSIS (Spain) compounds”.
# Measured potencies and affinities stand elsewhere.
# System: Escherichia coli
# Conditions: Concentration 32 ug.mL-1; ASSAY_TEST Inhibition of Bacterial Growth; detection method Absorption (OD600); MEDIA CAMHB; plate type 384well; NBS; CORNING #3640; time 18 hr
row,Structure (SMILES),Inhibition [%]
1,CCOc1nc(N)c(C#N)cc1C#N,-14.2
2,Cl.ClCCCC1CCNCC1,19.24
3,COC(=O)C(=Cc1ccccc1)NC(=O)c1ccccc1,6.08
4,Cn1ccnc1C1c2c(nc3c(c2N)CCC3)Oc2ccc3ccccc3c21 (stereo not given),-9.44
5,CCOC(=O)c1cc2cc(OC)ccc2n1C,-9.48
6,C#CCN(Cc1ccccc1)c1nc(N)c(C#N)c(-c2ccccc2)c1C#N,-2.54
7,CN(C)c1nc(N)c(C#N)cc1C#N,5.07
8,CS(=O)(=O)O[C@H]1CC[C@H](OS(C)(=O)=O)CC1,-5.59
9,O=C1OC(c2ccccc2)=NC1=Cc1ccc(Cl)cc1,10.9
10,N#Cc1c(NC2CCC(Cc3ccccc3)CC2)nc(NC2CCN(Cc3ccccc3)CC2)c(C#N)c1-c1ccccc1 (stereo not given),-8.77
11,O=C(O)c1c[nH]c2ccccc12,-2.29
12,COC(=O)C(=Cc1ccc(OC)cc1)NC(=O)c1ccccc1,11.52
13,COc1ccc(-c2cc(-c3cc4ccc(F)cc4nc3Cl)cc(=O)[nH]2)cc1,-19.12
14,N#Cc1cc(C#N)c(NCCO)nc1N,-7.55
15,C#CCNc1nc(NCC#C)c(C#N)cc1C#N,-10.16
16,C=C1CN(C)c2ncc(C#N)c(=N)n21,-21.82
17,C#CCN(C)c1nc(NCCC2CCN(Cc3ccccc3)CC2)c(C#N)cc1C#N.Cl,-3.04
18,Cl.N#Cc1c(Cl)nc(N)nc1NCCO,-1.11
19,CCCC(C)NNC(=O)c1cc2ccccc2[nH]1 (stereo not given),3.83
20,COc1ccc(/C=C2/N=C(c3ccccc3)OC2=O)cc1OC,-9.68

row,Structure (SMILES),Inhibition [%]
1,ClCCC1CCN(Cc2ccccc2)CC1,16.74
2,COc1ccc(C2c3ccc4ccccc4c3Oc3nc4c(c(N)c32)CCCC4)c(OC)c1 (stereo not given),-4.44
3,CCOC(=O)c1cc2ccccc2[nH]1,13.65
4,O=C1OC(c2ccc([N+](=O)[O-])cc2)=NC1=Cc1ccccc1,13.11
5,C#CCN(C)Cc1cc2cc(OC)ccc2n1C,-8.2
6,N#CCC(=C(C#N)C#N)c1ccccc1,4.41
7,Cn1c(C(=O)O)cc2cc(OCCCC3CCN(Cc4ccccc4)CC3)ccc21,-8.76
8,N#Cc1cccnc1Cl,-20.17
9,C#CCN(C)c1nc(NCCCC2CCN(Cc3ccccc3)CC2)c(C#N)cc1C#N,-10.35
10,N#CC1=C(Cl)Oc2c(ccc3ccccc23)C1c1ccccc1[N+](=O)[O-] (stereo not given),-14.23
11,COC(=O)C(NC(=O)c1ccccc1)=C(C)c1ccccc1,2.63
12,C/C(Cc1ccccc1)=N\NC(=O)c1c[nH]c2ccccc12,14.48
13,CC#CCN(C)Cc1cc2cc(OCc3ccccc3)ccc2n1C.O=C(O)C(=O)O,5.45
14,C#CCN(C)c1nc(Sc2ccccc2)c(C#N)c(-c2ccccc2)c1C#N,1.09
15,COc1ccc2c(c1)cc(CN(C)C)n2C,-1.4
16,N#Cc1ccc(Br)cc1N,16.76
17,Nc1c2c(nc3c1C(c1ccc(Cl)c(Cl)c1)c1ccc4ccccc4c1O3)CCCC2 (stereo not given),-11.77
18,COc1ccc2c(c1)cc(CNc1ccccc1)n2C,-6.35
19,C1CNCCNCCNCCNC1,9.31
20,N#Cc1c(N)nc(N)c(C#N)c1-c1ccccc1,-10.66
